Data reported in PubChem BioAssay (NCI).
This is part of a sample that, as a whole, favours compounds with a hit. Of some 83,000 tested, about 20% had one in any assay.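 Cell lines were cultured in 96-well plates, exposed to a single compound concentration, and assessed for percent growth 48 hours later.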 A number with no mark means an inactive call. The source made the active and inactive calls.

System: UO-31 renal
Test: NCI-60 one-dose screen, 48 h (100 = growth as untreated, 0 = no growth, -100 = all killed)
Settings: 10 µM
Method: Growth inhibition of the UO-31 human tumor cell line is measured as a screen for anti-cancer activity. Cells are grown in 96 well plates and exposed to the test compound for 48 hours. Compounds are tested at a single concentration, which is 10^-5 M for most compounds. The reported endpoint is percent growth (GI% or GIPRCNT), where numbers from 0 - 100% represent growth inhibition, and numbers from -100% - 0 represent cell death. For example, a value of 40 represents 60% growth inhibition. A value of 0 means no net growth occurred over the course of the experiment. A value of -40 indicates 40% of cells at the beginning of the experiment died by the end of the experiment. A value of -100 means all cells are dead at the end of the experiment.
NCI-60 Human Tumor Cell Lines Screen was performed using the standard one-dose NCI protocol, which is described in more detail at https://dtp.cancer.gov/discovery_development/nci-60/default.htm.
Compounds with GIPRCNT values below 10 were considered active. Activity score was based on GIPRCNT using the following formula: […]
Score is 0 for GIPRCNT values of 100 or above, 50 for GIPRCNT values of 0, and 100 for GIPRCNT values of -100.

| SMILES | growth |
| --- | --- |
| C1CNC(C2=NCCN2)=N1 | 90.2% |
| COc1cc2cc(c1Cl)N(C)C(=O)C[C@H](OC(=O)[C@H](C)N(C)C(C)=O)[C@]1(C)O[C@H]1[C@H](C)[C@@H]1C[C@@](O)(NC(=O)O1)[C@H](OC)C=C/C=C(\C)C2 | 7.35% (active) |
| O=C(CCl)Nc1ccc2c(c1)C(=O)c1ccc(NC(=O)CCl)cc1C2=O | -95.5% (active) |
| S=C(Nc1ccccc1)N1CCCCC1 | 88.4% |
| CC(C)(N)COS(=O)(=O)O | 100% |
| O=c1cc2oc3cc(O)c(O)cc3c(-c3ccccc3O)c-2cc1O | 34.9% |
| CCCCC/C=N/Nc1nc(C)cc(=O)[nH]1 | 92.1% |
| c1ccc2c(N3CCCCC3)ncnc2c1 | 62.5% |
| O=C(O)/C=C/C(=O)NCc1ccccc1 | 90.9% |
| CCOC(=O)CNN | 91.4% |
| Nc1nc(N)c2cc(S(=O)(=O)c3cccc(C(F)(F)F)c3)ccc2n1 | 56% |
| O=C(Cc1ccc(OCc2ccccc2)cc1)NCc1ccc2c(c1)OCO2 | 73.7% |
| Cc1cc(Cc2cc(C)c(N)cc2N)c(N)cc1N | 77.2% |
| O=C(CC(=O)c1ccccc1O)c1ccccc1 | 87.3% |
| NNc1ccccc1C(=O)O | 87.9% |
| COC(=O)c1cccnc1 | 78.9% |
| Clc1ccc(-c2n[nH]c3c2Cc2ccccc2-3)cc1Cl | 72.4% |
| Cn1cnc2nc(Cl)nc(Cl)c21 | 45.2% |
| COc1cc(/C=N\Nc2ccccc2)ccc1OC(=O)c1ccccc1 | 21.5% |
| CC1=C(/C=C/C(C)=C/C=C/C(C)=C/CO)C(C)(C)CCC1 | 87.3% |

| SMILES | growth |
| --- | --- |
| O=C(NCCNC(=O)c1ccc(Cl)cc1Cl)c1ccc(Cl)cc1Cl | 90.9% |
| NC(CSC(c1ccccc1)(c1ccccc1)c1ccccc1)C(=O)O (stereo not given) | 54.3% |
| CC(CC(=O)c1ccccc1)c1ccccc1 (stereo not given) | 95.4% |
| Cc1c(C(=O)O)c(=O)n(-c2ccccc2)n1C | 89.6% |
| OC1CCCc2ccccc21 (stereo not given) | 60.6% |
| O=C(NCc1ccco1)Nc1c(Cl)cc(Cl)cc1Cl | 84% |
| CCN=c1cc2sc3cc(NCC)c(C)cc3nc-2cc1C | 40.5% |
| CC1=CC(C)(C)NC(=S)N1c1ccc(S(=O)(=O)O)c2cccc(S(=O)(=O)O)c12 | 72.6% |
| CCOC(=O)C/C(C)=N\O | 81.6% |
| CC1=CC(=O)c2ccccc2C1=O | 70% |
| COC(=O)/C=C1\Sc2cc(F)ccc2NC1=O | 101% |
| CC(=O)/C(Cc1ccccc1)=N/O | 96.2% |
| COc1ccc(C(=O)C(Br)C(Br)C(=O)O)cc1 (stereo not given) | 102% |
| CC1(C)Nc2cccc3c(N=Nc4ccc(N=Nc5ccccc5)c5ccccc45)ccc(c23)N1 | 54.2% |
| Nc1ccccc1SC(CC(=O)c1ccccc1)c1c(Cl)cccc1Cl (stereo not given) | 58.1% |
| CCC(C)(O)c1ccc(C)cc1 (stereo not given) | 91.4% |
| O=C(Nc1ccccc1)OCCc1ccccc1 | 103% |
| O=C(NCO)c1ccccc1 | 78.9% |
| COc1cccc(O)c1O | 70.3% |
| O=C(OCC(O)C1OC(c2ccccc2)OC(COC(=O)c2ccccc2)C1O)c1ccccc1 (stereo not given) | 93.2% |
